For 33 sequences, binding signal results are on record in publication PMC5700166.

For experiment [1], the target named is T1, GST-Nv-NF-kB (Ser allele) (Nematostella vectensis, UniProt A7UNT2 2-411).
T1 sequence: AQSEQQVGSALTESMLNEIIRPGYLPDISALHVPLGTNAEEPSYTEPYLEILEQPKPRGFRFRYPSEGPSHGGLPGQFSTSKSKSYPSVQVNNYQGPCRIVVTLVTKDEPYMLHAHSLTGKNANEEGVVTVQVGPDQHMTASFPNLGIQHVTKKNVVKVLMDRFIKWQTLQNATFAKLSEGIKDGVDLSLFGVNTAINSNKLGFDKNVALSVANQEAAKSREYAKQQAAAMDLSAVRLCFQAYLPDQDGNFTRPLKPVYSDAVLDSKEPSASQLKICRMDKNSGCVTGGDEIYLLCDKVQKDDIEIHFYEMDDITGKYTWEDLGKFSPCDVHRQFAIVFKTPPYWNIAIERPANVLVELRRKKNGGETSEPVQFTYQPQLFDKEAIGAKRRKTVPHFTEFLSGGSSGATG
Nature of the experiment: protein-binding microarray (PBM); PBM: ~300 nM protein, 6 mM HEPES pH 7.8, 80 mM KCl, 0.5 mM EDTA, 0.5 mM EGTA, 6% glycerol, 35 ng/ul poly-dIdC, 1% milk, 1 h, room temperature; Ap Aiptasia and Nv Nematostella (sea anemones) / Co Capsaspora / Aq Amphimedon (sponge) / Dm Drosophila / Hu human; RHD is the Rel homology domain; high values mean tight binding. The settings on record: dsDNA, one strand shown.

For the next experiment, the target named is GST-Hu-p50 (Homo sapiens, UniProt P19838 7-356). The experiment is described as above. As to conditions: dsDNA, one strand shown.
GST-Hu-p50, sequence (P19838 7-356): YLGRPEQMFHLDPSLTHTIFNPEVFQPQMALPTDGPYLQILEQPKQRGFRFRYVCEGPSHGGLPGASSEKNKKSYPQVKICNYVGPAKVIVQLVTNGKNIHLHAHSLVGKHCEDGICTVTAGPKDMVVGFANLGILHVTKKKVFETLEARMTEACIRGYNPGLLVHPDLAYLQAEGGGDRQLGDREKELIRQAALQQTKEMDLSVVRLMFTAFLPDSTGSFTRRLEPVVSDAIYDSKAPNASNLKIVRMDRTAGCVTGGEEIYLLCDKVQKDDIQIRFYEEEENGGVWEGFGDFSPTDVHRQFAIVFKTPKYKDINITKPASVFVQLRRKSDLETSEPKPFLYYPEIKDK

Take “CCGATTAACATCAGGAAATCCCATGATGTTAATCGGGTCTTGATTCGCTTGACGCTGCTG”: the results for the binding signal (in experiment [1]; with GST-Hu-p50) were 1.81 z-score and 3.19 z-score, respectively.

Take “CCGATTAACATCAGGGGACAACCTGATGTTAATCGGGTCTTGATTCGCTTGACGCTGCTG”: the binding signal in experiment [1] was found to be 4.41 z-score; with GST-Hu-p50, 4.2 z-score.

As to “CCGATTAACATCAGGTATTTTTATGATGTTAATCGGGTCTTGATTCGCTTGACGCTGCTG”, the binding signal amounted to 3.43 z-score in experiment [1] and 3.11 z-score in the experiment with GST-Hu-p50.

For “CCGATTAACATCAGGGGTTTCCATGATGTTAATCGGGTCTTGATTCGCTTGACGCTGCTG”, the binding signal amounted to 4 z-score in experiment [1] and 4.95 z-score with GST-Hu-p50.

For the sequence “CCGATTAACATCAGGGAAAATGATGATGTTAATCGGGTCTTGATTCGCTTGACGCTGCTG”, the values for the binding signal (in experiment [1]; in the experiment with GST-Hu-p50) were 6.52 z-score and 2.44 z-score, respectively.

For the sequence “CCGATTAACATCAGGGGGTGATATGATGTTAATCGGGTCTTGATTCGCTTGACGCTGCTG”, the binding signal in experiment [1] is 4.45 z-score; in the experiment with GST-Hu-p50, 3.97 z-score.

“CCGATTAACATCAAGGGTTTTCCTGATGTTAATCGGGTCTTGATTCGCTTGACGCTGCTG”: the binding signal was found to be 2.41 z-score in experiment [1] and 2.92 z-score with GST-Hu-p50.

On to “CCGATTAACATCACGGGAATTTCTGATGTTAATCGGGTCTTGATTCGCTTGACGCTGCTG”, for which the binding signal in experiment [1] worked out at 6.48 z-score; with GST-Hu-p50 it was 4.6 z-score.

As for “CCGATTAACATCAGGGATTTCCATGATGTTAATCGGGTCTTGATTCGCTTGACGCTGCTG”, the binding signal is 2.71 z-score in experiment [1] and 3.25 z-score with GST-Hu-p50.

As to “CCGATTAACATCAGGGAAAGGAATGATGTTAATCGGGTCTTGATTCGCTTGACGCTGCTG”, the binding signal in experiment [1] was 2.07 z-score; in the experiment with GST-Hu-p50, 1.29 z-score.

With “CCGATTAACATCAGGGAAGTCCATGATGTTAATCGGGTCTTGATTCGCTTGACGCTGCTG”, the values for the binding signal (in experiment [1]; with GST-Hu-p50) were 1.93 z-score and 1.11 z-score, respectively.

On to “CCGATTAACATCAGGGAACTTTATGATGTTAATCGGGTCTTGATTCGCTTGACGCTGCTG”, for which the binding signal is 3.6 z-score in experiment [1] and 3.66 z-score in the experiment with GST-Hu-p50.

Consider “CCGATTAACATCAGGGATTCTCATGATGTTAATCGGGTCTTGATTCGCTTGACGCTGCTG”, for which the binding signal in experiment [1] turned out to be 1.71 z-score; with GST-Hu-p50, 1.91 z-score.

Regarding “CCGATTAACATCAGACTGGGAAATGATGTTAATCGGGTCTTGATTCGCTTGACGCTGCTG”, the binding signal in experiment [1] was determined as 1.66 z-score; with GST-Hu-p50 it was 1.43 z-score.

For the sequence “CCGATTAACATCAGACTTCCCCATGATGTTAATCGGGTCTTGATTCGCTTGACGCTGCTG”, the binding signal in experiment [1] was found to be 6.11 z-score; in the experiment with GST-Hu-p50, 4.73 z-score.

Take “CCGATTAACATCAGGAATACCCATGATGTTAATCGGGTCTTGATTCGCTTGACGCTGCTG”: the binding signal came to 3.36 z-score in experiment [1] and 3.18 z-score with GST-Hu-p50.

As for “CCGATTAACATCAACGTATTCCCTGATGTTAATCGGGTCTTGATTCGCTTGACGCTGCTG”, the values for the binding signal (in experiment [1]; with GST-Hu-p50) were 3.53 z-score and 1.19 z-score, respectively.

For “CCGATTAACATCACACCACCCCCTGATGTTAATCGGGTCTTGATTCGCTTGACGCTGCTG”, the binding signal in experiment [1] was determined as 3.35 z-score; with GST-Hu-p50 it was 3.65 z-score.

As for “CCGATTAACATCAGGTAATTTACTGATGTTAATCGGGTCTTGATTCGCTTGACGCTGCTG”, the binding signal in experiment [1] was determined as 3.5 z-score; in the experiment with GST-Hu-p50, 2.79 z-score.

As to “CCGATTAACATCAGGACACTCCCTGATGTTAATCGGGTCTTGATTCGCTTGACGCTGCTG”, the binding signal was determined as 1.43 z-score in experiment [1] and 1.94 z-score with GST-Hu-p50.

In the case of “CCGATTAACATCAGGGGAGAACCTGATGTTAATCGGGTCTTGATTCGCTTGACGCTGCTG”, the binding signal in experiment [1] was 5.63 z-score; with GST-Hu-p50 it was 4.26 z-score.

Consider “CCGATTAACATCAGAAATTTTCCTGATGTTAATCGGGTCTTGATTCGCTTGACGCTGCTG”, for which the binding signal in experiment [1] worked out at 1.33 z-score; with GST-Hu-p50, 2.13 z-score.

Take “CCGATTAACATCAGGAATAACCCTGATGTTAATCGGGTCTTGATTCGCTTGACGCTGCTG”: the results for the binding signal (in experiment [1]; with GST-Hu-p50) were 1.44 z-score and 3.24 z-score, respectively.

On to “CCGATTAACATCACCGATTTCCCTGATGTTAATCGGGTCTTGATTCGCTTGACGCTGCTG”, for which the figures for the binding signal (in experiment [1]; with GST-Hu-p50) were 5.28 z-score and 3.65 z-score, respectively.

For the sequence “CCGATTAACATCAAAACTTCCCATGATGTTAATCGGGTCTTGATTCGCTTGACGCTGCTG”, the binding signal amounted to 3.45 z-score in experiment [1] and 2.96 z-score in the experiment with GST-Hu-p50.

With “CCGATTAACATCAGGGTATTACCTGATGTTAATCGGGTCTTGATTCGCTTGACGCTGCTG”, the figures for the binding signal (in experiment [1]; with GST-Hu-p50) were 4.88 z-score and 3.33 z-score, respectively.

“CCGATTAACATCAGGGGGTCACCTGATGTTAATCGGGTCTTGATTCGCTTGACGCTGCTG”: the figures for the binding signal (in experiment [1]; with GST-Hu-p50) were 2.36 z-score and 2.9 z-score, respectively.

As for “CCGATTAACATCACCCCTCCCCCTGATGTTAATCGGGTCTTGATTCGCTTGACGCTGCTG”, the binding signal in experiment [1] came out at 4.65 z-score; with GST-Hu-p50, 4.06 z-score.

With “CCGATTAACATCAGGCGTCCCCCTGATGTTAATCGGGTCTTGATTCGCTTGACGCTGCTG”, the binding signal in experiment [1] was 4.71 z-score; with GST-Hu-p50, 4.92 z-score.

With “CCGATTAACATCAGGGGATCCACTGATGTTAATCGGGTCTTGATTCGCTTGACGCTGCTG”, the binding signal in experiment [1] stood at 5.91 z-score; with GST-Hu-p50 it was 4.97 z-score.

Take “CCGATTAACATCAGGGTTTTCCATGATGTTAATCGGGTCTTGATTCGCTTGACGCTGCTG”: the binding signal in experiment [1] is 1.68 z-score; in the experiment with GST-Hu-p50 it was 2.46 z-score.

Regarding “CCGATTAACATCAAGTGTTTCCCTGATGTTAATCGGGTCTTGATTCGCTTGACGCTGCTG”, the binding signal in experiment [1] worked out at 3.36 z-score; with GST-Hu-p50, 1.3 z-score.

Turning to “CCGATTAACATCACATACTCCCCTGATGTTAATCGGGTCTTGATTCGCTTGACGCTGCTG”, the binding signal came out at 4.25 z-score in experiment [1] and 3.33 z-score in the experiment with GST-Hu-p50.
